Test results published in PubChem BioAssay (NCATS).
Results filed as inconclusive are left out. Active and inactive are the calls of the source. Calls follow the shape of the dose curve; as a rule, active = well fitted inhibition curve with a large enough effect; inconclusive = small, poorly fitted or top-dose-only effect; inactive = flat fitted curve, though single readings scatter.

Key:
Experiment in all cases: qHTS profiling for inhibitors of Plasmodium falciparum proliferation (AID 504749); also: nearly all actives have a fitted effect of over 60% in size
Conditions in all cases: P. falciparum in erythrocytes, SYBR Green DNA, 72 h; series mostly up to 28.7 µM
DIV17 = tested on: DIV17
Outline: (§1)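 P. falciparum-infected erythrocytes (0.3% parasitemia, 2.5% hematocrit final) were exposed to compounds for 72 h at 37 C in 5% CO2, then lysed with SYBR Green buffer overnight at room temperature; parasite DNA fluorescence was normalized to artemisinin and DMSO controls.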

DIV30 = tested on: DIV30
Outline: as §1

Dd2 = tested on: Dd2
Outline: as §1

ECU = tested on: ECU
Outline: as §1

FAB9 = tested on: FAB9
Outline: as §1

GB4 = tested on: GB4
Outline: as §1

HB3 = tested on: HB3
Outline: as §1

ICS = tested on: ICS
Outline: as §1

JCK = tested on: JCK
Outline: as §1

N140 = tested on: N140
Outline: as §1

P93_24 = tested on: P93_24
Outline: as §1

P94_40 = tested on: P94_40
Outline: as §1

PAD = tested on: PAD
Outline: as §1

PC15 = tested on: PC15
Outline: as §1

PC26 = tested on: PC26
Outline: as §1

PC49 = tested on: PC49
Outline: as §1

SC27B = tested on: SC27B
Outline: as §1

TAB109 = tested on: TAB109
Outline: as §1

TAB113 = tested on: TAB113
Outline: as §1

TAB165 = tested on: TAB165
Outline: as §1

Measured: Potency
Potency is read from the fitted curve at half-maximal effect.

CC1(C)CCC(C)(C)c2cc(NC(=O)c3ccc(C(=O)O)cc3)ccc21
inactive: DIV17 | DIV30 | Dd2 | ECU | FAB9 | GB4 | HB3 | ICS | JCK | N140 | P93_24 | P94_40 | PAD | PC15 | PC26 | PC49 | SC27B | TAB109 | TAB113 | TAB165

CC(C)(S)[C@@H](N)C(=O)O
inactive: DIV17 | DIV30 | Dd2 | ECU | FAB9 | GB4 | HB3 | ICS | JCK | N140 | P93_24 | P94_40 | PAD | PC15 | PC26 | PC49 | SC27B | TAB109 | TAB113 | TAB165

CC(S)C(=O)NCC(=O)O (stereo not drawn)
inactive: DIV17 | DIV30 | Dd2 | ECU | FAB9 | GB4 | HB3 | ICS | JCK | N140 | P93_24 | P94_40 | PAD | PC15 | PC26 | PC49 | SC27B | TAB109 | TAB113 | TAB165

N=C(N=C(N)N)N1CCOCC1
inactive: DIV17 | DIV30 | Dd2 | ECU | FAB9 | GB4 | HB3 | ICS | JCK | N140 | P93_24 | P94_40 | PAD | PC15 | PC26 | PC49 | SC27B | TAB109 | TAB113

O=C(O)c1cc(=O)c2c(OCC(O)COc3cccc4oc(C(=O)O)cc(=O)c34)cccc2o1
inactive: DIV17 | DIV30 | Dd2 | ECU | FAB9 | GB4 | HB3 | ICS | JCK | N140 | P93_24 | P94_40 | PAD | PC15 | PC26 | PC49 | SC27B | TAB109 | TAB113 | TAB165

Cc1ccc(NC(=O)c2ccc(CN3CCN(C)CC3)cc2)cc1Nc1nccc(-c2cccnc2)n1
active: DIV17 15.1 µM | DIV30 12 µM | Dd2 10 µM | ECU 8.91 µM | GB4 15.1 µM | ICS 11.2 µM | N140 8.91 µM | P93_24 10 µM | P94_40 11.2 µM | PAD 10 µM | PC26 15.1 µM | TAB109 10 µM | TAB113 12.6 µM | TAB165 11.2 µM

Cn1c(NCCN(CCO)CCCc2ccc([N+](=O)[O-])cc2)cc(=O)n(C)c1=O
inactive: DIV17 | DIV30 | Dd2 | ECU | FAB9 | GB4 | HB3 | ICS | JCK | N140 | P93_24 | P94_40 | PAD | PC15 | PC26 | PC49 | SC27B | TAB109 | TAB113 | TAB165

CCN(CCO)CCCC(C)Nc1ccnc2cc(Cl)ccc12 (stereo not drawn)
active: FAB9 1.41 µM | HB3 1 µM
inactive: DIV17 | DIV30 | Dd2 | ICS | JCK | N140 | P93_24 | P94_40 | PAD | PC26 | PC49 | SC27B | TAB109 | TAB113 | TAB165

CS(=O)(=O)OCCCCOS(C)(=O)=O
inactive: DIV17 | DIV30 | Dd2 | ECU | FAB9 | GB4 | HB3 | ICS | JCK | N140 | P93_24 | P94_40 | PAD | PC15 | PC26 | PC49 | SC27B | TAB109 | TAB113 | TAB165

CCCCCCCCCCCCCCCCCCCCCCO
inactive: DIV17 | DIV30 | Dd2 | ECU | FAB9 | GB4 | HB3 | ICS | JCK | N140 | P93_24 | P94_40 | PAD | PC15 | PC26 | PC49 | SC27B | TAB109 | TAB113 | TAB165

CCCc1cc(=O)[nH]c(=S)[nH]1
inactive: DIV17 | DIV30 | Dd2 | ECU | FAB9 | GB4 | HB3 | ICS | JCK | N140 | P93_24 | P94_40 | PAD | PC15 | PC26 | PC49 | SC27B | TAB109 | TAB113 | TAB165

Clc1ccc(C(Cn2ccnc2)OCc2ccsc2Cl)c(Cl)c1 (stereo not drawn)
active: DIV17 1.69 µM | DIV30 4.78 µM | Dd2 3.16 µM | ECU 1.41 µM | GB4 1.69 µM | HB3 3.16 µM | ICS 1 µM | JCK 5.01 µM | N140 2.82 µM | P93_24 2.24 µM | P94_40 4.47 µM | PAD 1 µM | PC15 4.47 µM | PC26 3.38 µM | PC49 4.47 µM | SC27B 2 µM | TAB109 5.01 µM | TAB113 4.47 µM | TAB165 1 µM

O=C(CS(=O)Cc1ccco1)NCC=CCOc1cc(CN2CCCCC2)ccn1 (stereo not drawn)
inactive: DIV17 | DIV30 | Dd2 | ECU | FAB9 | GB4 | HB3 | ICS | JCK | N140 | P93_24 | P94_40 | PAD | PC15 | PC26 | PC49 | SC27B | TAB113 | TAB165

CNC[C@H](O)c1ccc(O)c(O)c1
inactive: DIV17 | DIV30 | Dd2 | ECU | FAB9 | GB4 | HB3 | ICS | JCK | N140 | P93_24 | P94_40 | PAD | PC15 | PC26 | PC49 | SC27B | TAB109 | TAB113 | TAB165

CCOc1cc(CC(=O)N[C@@H](CC(C)C)c2ccccc2N2CCCCC2)ccc1C(=O)O
inactive: DIV17 | DIV30 | Dd2 | ECU | FAB9 | GB4 | HB3 | ICS | JCK | N140 | P93_24 | P94_40 | PAD | PC15 | PC26 | PC49 | SC27B | TAB109 | TAB113 | TAB165

C=CCc1cc(OC)c(O)c(C(=O)NCCO)c1
inactive: DIV17 | DIV30 | Dd2 | ECU | FAB9 | GB4 | HB3 | ICS | JCK | N140 | P93_24 | P94_40 | PAD | PC15 | PC26 | PC49 | SC27B | TAB109 | TAB113 | TAB165

CC(C)c1ccc2oc3nc(N)c(C(=O)O)cc3c(=O)c2c1
inactive: DIV17 | DIV30 | Dd2 | FAB9 | GB4 | HB3 | ICS | JCK | N140 | P93_24 | P94_40 | PC15 | PC26 | PC49 | TAB109 | TAB165

O=C1c2ccccc2-c2n[nH]c3cccc1c23
inactive: DIV17 | DIV30 | Dd2 | ECU | FAB9 | HB3 | JCK | N140 | P93_24 | P94_40 | PAD | PC15 | PC49 | SC27B | TAB109 | TAB113 | TAB165

Cc1c(OCC(F)(F)F)ccnc1CS(=O)c1nc2ccccc2[nH]1 (stereo not drawn)
inactive: DIV17 | DIV30 | Dd2 | ECU | FAB9 | GB4 | HB3 | JCK | N140 | P93_24 | P94_40 | PAD | PC15 | PC26 | PC49 | SC27B | TAB109 | TAB113 | TAB165

Oc1ccc(OCc2ccccc2)cc1
inactive: DIV17 | DIV30 | Dd2 | ECU | FAB9 | GB4 | HB3 | JCK | N140 | P93_24 | P94_40 | PAD | PC15 | PC26 | PC49 | SC27B | TAB109 | TAB113 | TAB165

CCC(C)(Oc1ccc(C2(c3ccc(OC(C)(CC)C(=O)O)cc3)CCCCC2)cc1)C(=O)O (stereo not drawn)
inactive: DIV17 | DIV30 | Dd2 | ECU | FAB9 | GB4 | HB3 | ICS | JCK | N140 | P93_24 | P94_40 | PAD | PC15 | PC26 | PC49 | SC27B | TAB113 | TAB165

c1ccc2[nH]c(-c3cscn3)nc2c1
inactive: DIV17 | DIV30 | Dd2 | ECU | FAB9 | GB4 | HB3 | ICS | JCK | N140 | P93_24 | P94_40 | PAD | PC15 | PC49 | SC27B | TAB109 | TAB113 | TAB165

CN(C)c1ccc2nc3ccc(=[N+](C)C)cc-3sc2c1
inactive: PC49
active: DIV17 0.019 µM | DIV30 0.0675 µM | Dd2 0.0398 µM | ECU 0.0251 µM | FAB9 0.0316 µM | GB4 0.0301 µM | HB3 0.0224 µM | ICS 0.0071 µM | N140 0.0562 µM | P93_24 0.0316 µM | P94_40 0.0447 µM | PAD 0.0316 µM | PC26 0.0675 µM | SC27B 0.0631 µM | TAB109 0.0501 µM | TAB113 0.0501 µM | TAB165 0.0708 µM

COc1ccc2cc([C@H](C)C(=O)O)ccc2c1
inactive: DIV17 | DIV30 | Dd2 | ECU | FAB9 | GB4 | HB3 | JCK | N140 | P94_40 | PAD | PC15 | PC26 | PC49 | SC27B | TAB109 | TAB113 | TAB165

CNC[C@@H](O)[C@@H](O)[C@H](O)[C@H](O)CO
inactive: DIV17 | DIV30 | Dd2 | ECU | FAB9 | GB4 | HB3 | ICS | JCK | N140 | P93_24 | P94_40 | PAD | PC15 | PC26 | PC49 | SC27B | TAB109 | TAB113 | TAB165
